Assay results as given in PubChem BioAssay AID1159580 (chemical genetic matrix, 2015).
The whole screen tested about 5,500 compounds, of which about 2,000 (36%) were called active. Another 18% or so got no clear call; they are omitted. No stated cut-off is given here; in the data, active means normalized growth mostly below about 0.91 (no sharp cut-off); inconclusive means no clear call, values can overlap the other calls; inactive means mostly above about 0.92. Some of the results follow.

Assay: chemical genetic growth profiling, strain panel (AID 1159580);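 further: tested at 20 µM; growth read once vehicle control cultures reached saturation at 30 °C; 1 = growth at the plate median or of vehicle wells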
Conditions: growth OD

Measured: normalized growth

COc1ccc(C[C@H](N)C(=O)N[C@@H]2[C@@H](CO)OC(n3cnc4c(N(C)C)ncnc43)[C@@H]2O)cc1 (some centres not stated)
inactive: S. cerevisiae deletion strains, locus YJR075W, strain HOC1, stronger effect = lower value 0.997 | S. cerevisiae deletion strains, locus YKL009W, strain mrt4, stronger effect = lower value 1.03 | S. cerevisiae deletion strains, locus YKL068W, stronger effect = lower value 1.02 | S. cerevisiae deletion strains, locus YKL085W, strain MDH1 (second series), stronger effect = lower value 1.01 | S. cerevisiae deletion strains, locus YKL085W, strain MDH1, stronger effect = lower value 1.01 | S. cerevisiae deletion strains, locus YKL160W, strain elf1, stronger effect = lower value 0.993 | S. cerevisiae deletion strains, locus YKL190W, strain CNB1, stronger effect = lower value 1 | S. cerevisiae deletion strains, locus YKR001C, strain vps1, stronger effect = lower value 1.02 | S. cerevisiae deletion strains, locus YKR026C, strain gcn3, stronger effect = lower value 1 | S. cerevisiae deletion strains, locus YKR091W, strain srl3, stronger effect = lower value 1.02 | S. cerevisiae deletion strains, locus YLL001W, strain dnm1, stronger effect = lower value 0.961 | S. cerevisiae deletion strains, locus YLL026W, stronger effect = lower value 0.987 | S. cerevisiae deletion strains, locus YLL041C, strain sdh2, stronger effect = lower value 1 | S. cerevisiae deletion strains, locus YLR027C, strain aat2, stronger effect = lower value 0.997 | S. cerevisiae deletion strains, locus YLR039C, strain RIC1, stronger effect = lower value 1.04 | S. cerevisiae deletion strains, locus YLR058C, strain SHM2, stronger effect = lower value 1.01 | S. cerevisiae deletion strains, locus YLR102C, strain apc9, stronger effect = lower value 1.01 | S. cerevisiae deletion strains, locus YLR113W, strain HOG1, stronger effect = lower value 0.989 | S. cerevisiae deletion strains, locus YLR221C, strain rsa3, stronger effect = lower value 0.991 | S. cerevisiae deletion strains, locus YLR258W, strain gsy2, stronger effect = lower value 1 | S. cerevisiae deletion strains, locus YLR262C, strain YPT6 (second series), stronger effect = lower value 1.01 | S. cerevisiae deletion strains, locus YLR262C, strain YPT6, stronger effect = lower value 1.04 | S. cerevisiae deletion strains, locus YLR268W, strain sec22, stronger effect = lower value 1.01 | S. cerevisiae deletion strains, locus YLR320W, strain mms22, stronger effect = lower value 1 | S. cerevisiae deletion strains, locus YLR330W, strain CHS5, stronger effect = lower value 1.01 | S. cerevisiae deletion strains, locus YLR342W, strain FKS1 (second series), stronger effect = lower value 0.992 | S. cerevisiae deletion strains, locus YLR342W, strain FKS1, stronger effect = lower value 0.996 | S. cerevisiae deletion strains, locus YLR357W, strain rsc2, stronger effect = lower value 1.01 | S. cerevisiae deletion strains, locus YLR370C, strain arc18, stronger effect = lower value 0.985 | S. cerevisiae deletion strains, locus YLR371W, strain rom2, stronger effect = lower value 1.02 | S. cerevisiae deletion strains, locus YLR384C, strain iki3, stronger effect = lower value 0.979 | S. cerevisiae deletion strains, locus YLR418C, strain cdc73, stronger effect = lower value 0.988 | S. cerevisiae deletion strains, locus YML016C, strain PPZ1, stronger effect = lower value 1.01 | S. cerevisiae deletion strains, locus YML032C, strain rad52, stronger effect = lower value 1.03 | S. cerevisiae deletion strains, locus YML120C, strain ndi1, stronger effect = lower value 0.996 | S. cerevisiae deletion strains, locus YML124C, strain tub3, stronger effect = lower value 1.02 | S. cerevisiae deletion strains, locus YMR058W, strain fet3, stronger effect = lower value 1 | S. cerevisiae deletion strains, locus YMR078C, strain ctf18, stronger effect = lower value 1.02 | S. cerevisiae deletion strains, locus YMR125W, strain sto1, stronger effect = lower value 1.01 | S. cerevisiae deletion strains, locus YMR129W, stronger effect = lower value 0.995 | S. cerevisiae deletion strains, locus YMR205C, strain PFK2, stronger effect = lower value 1 | S. cerevisiae deletion strains, locus YMR223W, strain ubp8, stronger effect = lower value 1.03 | S. cerevisiae deletion strains, locus YMR231W, strain pep5, stronger effect = lower value 0.987 | S. cerevisiae deletion strains, locus YMR263W, strain SAP30, stronger effect = lower value 1 | S. cerevisiae deletion strains, locus YMR307W, strain GAS1, stronger effect = lower value 1.06 | S. cerevisiae deletion strains, locus YNL067W, strain RPL9B, stronger effect = lower value 1 | S. cerevisiae deletion strains, locus YNL071W, strain lat1, stronger effect = lower value 1.01 | S. cerevisiae deletion strains, locus YNL128W, strain TEP1, stronger effect = lower value 1.01 | S. cerevisiae deletion strains, locus YNL153C, strain GIM3, stronger effect = lower value 0.988 | S. cerevisiae deletion strains, locus YNL183C, strain NPR1, stronger effect = lower value 0.935 | S. cerevisiae deletion strains, locus YNL209W, strain ssb2, stronger effect = lower value 0.996 | S. cerevisiae deletion strains, locus YNL233W, strain BNI4, stronger effect = lower value 1 | S. cerevisiae deletion strains, locus YNL248C, strain rpa49, stronger effect = lower value 1.01 | S. cerevisiae deletion strains, locus YNL250W, strain rad50, stronger effect = lower value 1.04 | S. cerevisiae deletion strains, locus YNL271C, strain bni1, stronger effect = lower value 1.01 | S. cerevisiae deletion strains, locus YNL298W, strain CLA4, stronger effect = lower value 1.01 | S. cerevisiae deletion strains, locus YNL307C, strain MCK1, stronger effect = lower value 1.04 | S. cerevisiae deletion strains, locus YNL322C, strain KRE1 (second series), stronger effect = lower value 0.994 | S. cerevisiae deletion strains, locus YNL322C, strain KRE1, stronger effect = lower value 1.01 | S. cerevisiae deletion strains, locus YNR049C, strain mso1, stronger effect = lower value 0.987 | S. cerevisiae deletion strains, locus YNR052C, strain pop2, stronger effect = lower value 1.02 | S. cerevisiae deletion strains, locus YOL006C, strain TOP1, stronger effect = lower value 1.02 | S. cerevisiae deletion strains, locus YOL012C, strain htz1 0.862 | S. cerevisiae deletion strains, locus YOL147C, strain pex11, stronger effect = lower value 1.02 | S. cerevisiae deletion strains, locus YOR001W, strain rrp6, stronger effect = lower value 0.988 | S. cerevisiae deletion strains, locus YOR061W, strain CKA2, stronger effect = lower value 1.01 | S. cerevisiae deletion strains, locus YOR069W, strain VPS5, stronger effect = lower value 0.996 | S. cerevisiae deletion strains, locus YOR070C, strain gyp1, stronger effect = lower value 0.984 | S. cerevisiae deletion strains, locus YOR080W, strain dia2, stronger effect = lower value 0.992 | S. cerevisiae deletion strains, locus YOR083W, strain WHI5, stronger effect = lower value 1.02 | S. cerevisiae deletion strains, locus YOR106W, strain vam3, stronger effect = lower value 0.984 | S. cerevisiae deletion strains, locus YOR136W, strain idh2, stronger effect = lower value 1.02 | S. cerevisiae deletion strains, locus YOR144C, strain elg1, stronger effect = lower value 1.01 | S. cerevisiae deletion strains, locus YOR184W, strain ser1, stronger effect = lower value 1.04 | S. cerevisiae deletion strains, locus YOR231W, strain MKK1, stronger effect = lower value 0.961 | S. cerevisiae deletion strains, locus YOR265W, strain rbl2, stronger effect = lower value 0.991 | S. cerevisiae deletion strains, locus YOR270C, strain vph1, stronger effect = lower value 0.993 | S. cerevisiae deletion strains, locus YOR290C, strain snf2, stronger effect = lower value 1 | S. cerevisiae deletion strains, locus YOR316C, strain cot1, stronger effect = lower value 1.02 | S. cerevisiae deletion strains, locus YPL051W, strain arl3, stronger effect = lower value 0.976 | S. cerevisiae deletion strains, locus YPL055C, strain LGE1, stronger effect = lower value 1 | S. cerevisiae deletion strains, locus YPL078C, strain atp4, stronger effect = lower value 0.972 | S. cerevisiae deletion strains, locus YPL106C, strain sse1, stronger effect = lower value 0.996 | S. cerevisiae deletion strains, locus YPL240C, strain hsp82, stronger effect = lower value 0.986 | S. cerevisiae deletion strains, locus YPL241C, strain CIN2, stronger effect = lower value 1 | S. cerevisiae deletion strains, locus YPL256C, strain CLN2, stronger effect = lower value 0.965 | S. cerevisiae deletion strains, locus YPR119W, strain clb2, stronger effect = lower value 1.01 | S. cerevisiae deletion strains, locus YPR141C, strain kar3, stronger effect = lower value 1.03 | S. cerevisiae deletion strains, locus YPR163C, strain tif3, stronger effect = lower value 1.02 | S. cerevisiae deletion strains, locus YPR167C, strain met16, stronger effect = lower value 1.02 | S. cerevisiae deletion strains, strain wtn01, stronger effect = lower value 0.986 | S. cerevisiae strains, strain wild type, stronger effect = lower value 1.01
